Measured values reported in ChEMBL document CHEMBL1961873, “Compounds: GSK PKIS; Assays: Nanosyn kinase panel” (2012).

Columns and labels:
[1] = target: Protein kinase C gamma type (Homo sapiens) (UniProt P05129); settings: at 1 µM;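 further: each value is an averaged percent inhibition of the enzyme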
[2] = target: T1, Protein kinase C iota type (Homo sapiens) (UniProt P41743); settings: at 0.1 µM
T1 sequence (whole entry): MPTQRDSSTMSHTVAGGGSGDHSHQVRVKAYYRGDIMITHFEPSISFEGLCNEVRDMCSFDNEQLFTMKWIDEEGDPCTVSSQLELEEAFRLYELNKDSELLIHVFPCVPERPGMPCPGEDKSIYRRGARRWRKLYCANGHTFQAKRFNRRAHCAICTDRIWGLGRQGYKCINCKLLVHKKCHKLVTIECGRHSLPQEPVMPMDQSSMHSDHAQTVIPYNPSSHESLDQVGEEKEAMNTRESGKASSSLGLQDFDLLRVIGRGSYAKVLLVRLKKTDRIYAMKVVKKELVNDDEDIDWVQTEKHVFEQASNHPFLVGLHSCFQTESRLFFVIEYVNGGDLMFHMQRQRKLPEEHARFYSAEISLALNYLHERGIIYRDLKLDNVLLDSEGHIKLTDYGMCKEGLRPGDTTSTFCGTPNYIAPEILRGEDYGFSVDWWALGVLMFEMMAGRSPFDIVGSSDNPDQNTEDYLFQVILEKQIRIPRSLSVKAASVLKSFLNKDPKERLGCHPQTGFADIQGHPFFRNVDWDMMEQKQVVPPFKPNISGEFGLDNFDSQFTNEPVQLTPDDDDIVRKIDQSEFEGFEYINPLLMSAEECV

[3] = target: T1, Protein kinase C iota type (Homo sapiens); settings: at 1 µM
[4] = target: Protein kinase C theta type (Homo sapiens) (UniProt Q04759); settings: at 0.1 µM
Sequence of Protein kinase C theta type (Homo sapiens) (Q04759 whole entry, looked up): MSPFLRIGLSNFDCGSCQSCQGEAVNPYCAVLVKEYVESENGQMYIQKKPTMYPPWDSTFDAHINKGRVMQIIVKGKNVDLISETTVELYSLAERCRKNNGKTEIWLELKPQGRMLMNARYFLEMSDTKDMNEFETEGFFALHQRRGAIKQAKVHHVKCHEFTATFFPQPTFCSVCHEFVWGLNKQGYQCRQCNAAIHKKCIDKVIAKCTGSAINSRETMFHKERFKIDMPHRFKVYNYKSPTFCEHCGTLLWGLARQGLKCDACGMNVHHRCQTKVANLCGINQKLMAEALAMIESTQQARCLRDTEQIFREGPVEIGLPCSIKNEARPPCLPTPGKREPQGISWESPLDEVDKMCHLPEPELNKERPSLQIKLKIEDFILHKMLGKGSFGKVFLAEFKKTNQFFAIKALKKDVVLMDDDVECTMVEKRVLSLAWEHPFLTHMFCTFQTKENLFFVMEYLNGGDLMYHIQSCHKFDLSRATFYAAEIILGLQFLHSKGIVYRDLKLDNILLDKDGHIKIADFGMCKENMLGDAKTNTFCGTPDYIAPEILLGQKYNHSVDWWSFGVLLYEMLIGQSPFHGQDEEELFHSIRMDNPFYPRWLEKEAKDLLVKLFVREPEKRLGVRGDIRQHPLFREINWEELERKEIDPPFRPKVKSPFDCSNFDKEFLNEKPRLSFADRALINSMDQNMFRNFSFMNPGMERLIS

[5] = target: Protein kinase C theta type (Homo sapiens) (UniProt Q04759); settings: at 1 µM
[6] = target: Protein kinase C beta type (Homo sapiens) (UniProt P05771); settings: at 0.1 µM
Sequence of Protein kinase C beta type (Homo sapiens) (P05771 2-671 limits assumed): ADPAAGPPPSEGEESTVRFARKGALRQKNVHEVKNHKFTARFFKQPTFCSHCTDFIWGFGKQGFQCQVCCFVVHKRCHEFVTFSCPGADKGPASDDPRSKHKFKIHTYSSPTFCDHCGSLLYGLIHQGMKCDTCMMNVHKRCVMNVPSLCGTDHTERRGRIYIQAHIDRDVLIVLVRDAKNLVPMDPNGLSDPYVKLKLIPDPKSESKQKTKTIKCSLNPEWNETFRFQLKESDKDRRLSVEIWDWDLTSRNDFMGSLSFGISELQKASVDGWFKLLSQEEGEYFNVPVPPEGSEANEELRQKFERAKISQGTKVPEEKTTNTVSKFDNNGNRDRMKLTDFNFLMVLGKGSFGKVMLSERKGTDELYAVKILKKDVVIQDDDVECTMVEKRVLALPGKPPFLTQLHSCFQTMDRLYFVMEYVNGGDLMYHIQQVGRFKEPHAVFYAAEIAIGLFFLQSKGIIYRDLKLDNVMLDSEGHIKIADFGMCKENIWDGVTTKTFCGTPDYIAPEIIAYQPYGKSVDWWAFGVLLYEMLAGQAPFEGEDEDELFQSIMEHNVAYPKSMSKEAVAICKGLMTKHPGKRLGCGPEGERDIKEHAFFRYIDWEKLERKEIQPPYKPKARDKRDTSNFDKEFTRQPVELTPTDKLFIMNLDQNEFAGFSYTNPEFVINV

[7] = target: Protein kinase C beta type (Homo sapiens) (UniProt P05771); settings: at 1 µM
[8] = target: T2, Serine/threonine-protein kinase D1 (Homo sapiens) (UniProt Q15139); settings: at 0.1 µM
T2 sequence (whole entry): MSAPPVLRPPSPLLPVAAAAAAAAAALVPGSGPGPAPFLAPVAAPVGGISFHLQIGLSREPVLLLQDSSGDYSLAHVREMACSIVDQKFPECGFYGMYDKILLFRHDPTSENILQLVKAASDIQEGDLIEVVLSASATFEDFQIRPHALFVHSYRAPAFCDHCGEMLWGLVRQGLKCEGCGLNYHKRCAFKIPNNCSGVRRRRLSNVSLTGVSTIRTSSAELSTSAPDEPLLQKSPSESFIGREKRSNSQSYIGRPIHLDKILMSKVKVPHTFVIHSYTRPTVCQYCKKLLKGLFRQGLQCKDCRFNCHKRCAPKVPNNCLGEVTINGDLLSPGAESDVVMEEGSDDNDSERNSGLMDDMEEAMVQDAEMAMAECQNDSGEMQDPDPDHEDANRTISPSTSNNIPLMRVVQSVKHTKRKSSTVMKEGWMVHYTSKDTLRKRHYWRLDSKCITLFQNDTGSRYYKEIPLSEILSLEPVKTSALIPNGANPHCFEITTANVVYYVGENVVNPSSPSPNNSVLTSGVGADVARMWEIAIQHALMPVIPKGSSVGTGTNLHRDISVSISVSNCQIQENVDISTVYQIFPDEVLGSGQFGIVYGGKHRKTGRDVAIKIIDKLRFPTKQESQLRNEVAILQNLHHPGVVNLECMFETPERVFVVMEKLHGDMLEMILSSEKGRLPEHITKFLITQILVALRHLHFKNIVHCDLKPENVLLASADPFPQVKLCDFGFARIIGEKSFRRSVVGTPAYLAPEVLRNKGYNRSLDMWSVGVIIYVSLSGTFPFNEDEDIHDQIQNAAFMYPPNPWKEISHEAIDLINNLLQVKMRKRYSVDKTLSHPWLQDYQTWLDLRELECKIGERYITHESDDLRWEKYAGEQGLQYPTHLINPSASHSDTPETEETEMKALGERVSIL

[9] = target: T2, Serine/threonine-protein kinase D1 (Homo sapiens); settings: at 1 µM
[10] = target: T3, Serine/threonine-protein kinase D2 (Homo sapiens) (UniProt Q9BZL6); settings: at 0.1 µM
T3 sequence (whole entry): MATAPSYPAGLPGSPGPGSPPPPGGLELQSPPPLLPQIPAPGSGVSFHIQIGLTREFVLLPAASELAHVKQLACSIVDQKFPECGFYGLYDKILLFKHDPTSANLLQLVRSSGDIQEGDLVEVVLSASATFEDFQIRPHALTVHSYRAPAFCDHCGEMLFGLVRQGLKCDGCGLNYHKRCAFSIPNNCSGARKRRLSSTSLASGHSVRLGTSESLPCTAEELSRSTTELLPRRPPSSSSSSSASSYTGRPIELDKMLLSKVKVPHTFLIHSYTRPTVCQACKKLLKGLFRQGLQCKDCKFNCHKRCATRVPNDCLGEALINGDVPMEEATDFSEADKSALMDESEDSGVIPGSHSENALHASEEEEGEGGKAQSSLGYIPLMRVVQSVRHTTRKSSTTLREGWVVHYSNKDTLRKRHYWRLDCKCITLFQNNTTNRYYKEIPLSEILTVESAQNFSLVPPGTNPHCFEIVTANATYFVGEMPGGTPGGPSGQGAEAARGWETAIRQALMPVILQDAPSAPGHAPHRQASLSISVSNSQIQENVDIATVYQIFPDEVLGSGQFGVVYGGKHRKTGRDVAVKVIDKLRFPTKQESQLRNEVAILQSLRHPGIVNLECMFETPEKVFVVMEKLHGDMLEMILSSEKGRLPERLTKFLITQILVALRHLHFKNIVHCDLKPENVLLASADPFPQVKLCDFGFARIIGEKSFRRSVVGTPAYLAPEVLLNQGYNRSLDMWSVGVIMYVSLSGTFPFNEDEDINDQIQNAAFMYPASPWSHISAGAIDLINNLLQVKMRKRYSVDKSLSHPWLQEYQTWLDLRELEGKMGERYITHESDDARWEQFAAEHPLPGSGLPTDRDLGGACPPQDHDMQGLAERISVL

[11] = target: T3, Serine/threonine-protein kinase D2 (Homo sapiens); settings: at 1 µM
[12] = target: T4, Serine/threonine-protein kinase D3 (Homo sapiens) (UniProt O94806); settings: at 0.1 µM
T4 sequence (whole entry): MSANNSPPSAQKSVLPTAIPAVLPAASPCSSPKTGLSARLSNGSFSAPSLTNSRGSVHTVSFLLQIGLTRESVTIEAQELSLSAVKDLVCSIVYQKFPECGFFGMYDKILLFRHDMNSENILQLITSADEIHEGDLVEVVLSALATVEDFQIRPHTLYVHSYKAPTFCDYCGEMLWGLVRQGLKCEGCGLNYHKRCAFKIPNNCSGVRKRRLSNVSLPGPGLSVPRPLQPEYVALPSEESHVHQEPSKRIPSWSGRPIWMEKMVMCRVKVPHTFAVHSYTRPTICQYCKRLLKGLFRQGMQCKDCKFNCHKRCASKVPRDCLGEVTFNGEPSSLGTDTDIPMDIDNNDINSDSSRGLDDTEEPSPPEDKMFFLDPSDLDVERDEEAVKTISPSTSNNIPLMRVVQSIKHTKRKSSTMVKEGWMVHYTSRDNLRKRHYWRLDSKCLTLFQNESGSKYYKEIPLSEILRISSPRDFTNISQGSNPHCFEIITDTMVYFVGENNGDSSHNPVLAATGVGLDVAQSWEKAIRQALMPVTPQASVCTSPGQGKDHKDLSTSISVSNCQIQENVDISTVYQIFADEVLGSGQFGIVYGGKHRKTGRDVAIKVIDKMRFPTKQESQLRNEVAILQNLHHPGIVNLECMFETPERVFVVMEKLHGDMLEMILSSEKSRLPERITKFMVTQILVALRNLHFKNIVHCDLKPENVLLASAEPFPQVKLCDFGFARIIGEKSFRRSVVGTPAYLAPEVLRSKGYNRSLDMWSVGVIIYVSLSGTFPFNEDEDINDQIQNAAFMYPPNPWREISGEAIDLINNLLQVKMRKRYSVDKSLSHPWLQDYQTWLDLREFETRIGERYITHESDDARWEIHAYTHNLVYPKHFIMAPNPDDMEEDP

[13] = target: T4, Serine/threonine-protein kinase D3 (Homo sapiens); settings: at 1 µM
[14] = target: T5, cGMP-dependent protein kinase 1 (Homo sapiens) (UniProt Q13976); settings: at 0.1 µM
T5 sequence (whole entry): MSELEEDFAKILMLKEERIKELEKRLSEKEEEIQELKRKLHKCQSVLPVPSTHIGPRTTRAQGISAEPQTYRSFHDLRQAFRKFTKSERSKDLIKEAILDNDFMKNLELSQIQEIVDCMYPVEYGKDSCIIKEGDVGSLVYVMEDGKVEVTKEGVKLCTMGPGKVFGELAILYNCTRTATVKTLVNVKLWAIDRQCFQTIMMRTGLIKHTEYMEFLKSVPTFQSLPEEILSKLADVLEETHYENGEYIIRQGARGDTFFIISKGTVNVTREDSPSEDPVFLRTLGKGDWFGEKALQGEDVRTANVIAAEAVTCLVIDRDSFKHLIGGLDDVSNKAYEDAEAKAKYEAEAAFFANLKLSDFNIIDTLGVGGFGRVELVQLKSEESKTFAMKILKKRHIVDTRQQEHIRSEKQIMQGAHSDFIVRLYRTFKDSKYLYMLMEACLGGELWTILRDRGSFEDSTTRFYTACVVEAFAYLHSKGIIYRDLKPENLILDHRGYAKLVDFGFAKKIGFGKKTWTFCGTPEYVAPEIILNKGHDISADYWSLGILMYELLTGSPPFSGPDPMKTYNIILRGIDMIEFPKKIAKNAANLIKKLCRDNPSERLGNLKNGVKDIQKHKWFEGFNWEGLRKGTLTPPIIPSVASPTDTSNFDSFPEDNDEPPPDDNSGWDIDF

[15] = target: T5, cGMP-dependent protein kinase 1 (Homo sapiens); settings: at 1 µM
[16] = target: T6, cGMP-dependent protein kinase 2 (Homo sapiens) (UniProt Q13237); settings: at 0.1 µM
T6 sequence (whole entry): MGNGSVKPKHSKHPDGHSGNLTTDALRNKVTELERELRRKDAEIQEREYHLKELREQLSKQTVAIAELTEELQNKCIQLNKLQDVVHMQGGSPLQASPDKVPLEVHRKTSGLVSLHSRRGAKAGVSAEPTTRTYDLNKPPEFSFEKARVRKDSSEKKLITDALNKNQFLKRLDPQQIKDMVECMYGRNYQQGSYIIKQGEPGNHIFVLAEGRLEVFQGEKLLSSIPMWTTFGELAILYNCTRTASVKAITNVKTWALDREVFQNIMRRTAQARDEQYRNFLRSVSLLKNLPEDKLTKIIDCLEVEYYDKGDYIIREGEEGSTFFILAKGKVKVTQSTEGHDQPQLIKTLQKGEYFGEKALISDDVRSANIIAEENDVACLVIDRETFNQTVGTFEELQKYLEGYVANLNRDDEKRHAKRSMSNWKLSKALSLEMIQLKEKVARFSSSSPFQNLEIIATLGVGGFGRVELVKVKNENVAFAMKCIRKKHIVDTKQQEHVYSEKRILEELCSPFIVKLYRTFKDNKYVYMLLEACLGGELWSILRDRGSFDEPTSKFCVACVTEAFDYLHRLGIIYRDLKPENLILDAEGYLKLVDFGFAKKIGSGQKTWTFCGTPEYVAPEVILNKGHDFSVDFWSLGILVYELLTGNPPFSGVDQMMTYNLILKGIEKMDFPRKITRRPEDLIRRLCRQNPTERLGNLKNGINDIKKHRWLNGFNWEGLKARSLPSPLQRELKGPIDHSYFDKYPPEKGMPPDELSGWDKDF

[17] = target: T6, cGMP-dependent protein kinase 2 (Homo sapiens); settings: at 1 µM
[18] = target: T7, cAMP-dependent protein kinase catalytic subunit PRKX (Homo sapiens) (UniProt P51817); settings: at 0.1 µM
T7 sequence (whole entry): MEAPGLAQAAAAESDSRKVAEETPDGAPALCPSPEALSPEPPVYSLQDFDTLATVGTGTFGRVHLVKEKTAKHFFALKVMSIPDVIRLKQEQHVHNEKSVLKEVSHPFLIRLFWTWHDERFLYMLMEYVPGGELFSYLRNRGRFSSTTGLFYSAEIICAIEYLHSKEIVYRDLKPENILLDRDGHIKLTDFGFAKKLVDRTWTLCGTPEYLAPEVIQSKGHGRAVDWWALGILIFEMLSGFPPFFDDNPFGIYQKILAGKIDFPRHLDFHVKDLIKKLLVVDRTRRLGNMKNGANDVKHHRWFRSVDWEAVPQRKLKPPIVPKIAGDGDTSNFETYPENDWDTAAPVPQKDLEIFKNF

[19] = target: T7, cAMP-dependent protein kinase catalytic subunit PRKX (Homo sapiens); settings: at 1 µM
[20] = target: Rho-associated protein kinase 1 (Homo sapiens) (UniProt Q13464); settings: at 0.1 µM;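 further: values are mean percent inhibition of ROCK1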
Sequence of Rho-associated protein kinase 1 (Homo sapiens) (Q13464 2-1354 limits assumed): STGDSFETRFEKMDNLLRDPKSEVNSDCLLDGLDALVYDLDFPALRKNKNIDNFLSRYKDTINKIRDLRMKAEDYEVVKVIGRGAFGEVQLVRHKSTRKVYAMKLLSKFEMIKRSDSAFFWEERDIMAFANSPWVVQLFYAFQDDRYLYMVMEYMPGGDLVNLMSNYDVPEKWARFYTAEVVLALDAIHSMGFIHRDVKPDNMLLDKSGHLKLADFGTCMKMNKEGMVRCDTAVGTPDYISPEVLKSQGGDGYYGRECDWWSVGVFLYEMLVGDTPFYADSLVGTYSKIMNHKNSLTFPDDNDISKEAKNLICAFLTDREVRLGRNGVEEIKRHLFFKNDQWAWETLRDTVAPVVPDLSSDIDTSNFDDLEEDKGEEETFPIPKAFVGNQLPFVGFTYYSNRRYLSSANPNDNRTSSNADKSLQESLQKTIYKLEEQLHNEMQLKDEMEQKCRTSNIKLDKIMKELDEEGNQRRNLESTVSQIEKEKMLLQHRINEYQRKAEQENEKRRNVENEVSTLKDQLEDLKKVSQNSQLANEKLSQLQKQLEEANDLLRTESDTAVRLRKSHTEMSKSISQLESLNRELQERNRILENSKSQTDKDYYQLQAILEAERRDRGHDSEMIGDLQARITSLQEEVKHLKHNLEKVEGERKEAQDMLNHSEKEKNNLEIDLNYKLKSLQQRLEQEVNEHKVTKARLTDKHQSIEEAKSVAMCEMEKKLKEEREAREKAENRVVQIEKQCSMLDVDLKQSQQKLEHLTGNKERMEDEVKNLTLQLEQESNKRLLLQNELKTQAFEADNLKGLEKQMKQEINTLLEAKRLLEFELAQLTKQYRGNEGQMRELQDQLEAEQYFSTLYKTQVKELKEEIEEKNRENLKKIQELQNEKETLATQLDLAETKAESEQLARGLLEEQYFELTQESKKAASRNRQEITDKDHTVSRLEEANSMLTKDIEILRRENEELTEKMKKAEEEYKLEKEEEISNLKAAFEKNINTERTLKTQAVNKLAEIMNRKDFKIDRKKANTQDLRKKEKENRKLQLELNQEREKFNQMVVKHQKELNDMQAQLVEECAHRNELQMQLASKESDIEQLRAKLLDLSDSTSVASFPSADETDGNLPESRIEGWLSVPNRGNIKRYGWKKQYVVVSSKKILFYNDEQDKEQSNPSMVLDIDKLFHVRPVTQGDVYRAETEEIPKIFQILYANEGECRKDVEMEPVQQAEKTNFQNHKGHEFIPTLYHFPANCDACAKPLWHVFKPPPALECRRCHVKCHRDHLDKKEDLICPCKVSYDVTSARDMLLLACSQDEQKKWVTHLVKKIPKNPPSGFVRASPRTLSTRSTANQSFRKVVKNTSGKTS

Compound: COc1cccc(-n2ncc3c(N/N=C/c4ccc(C(=O)NCCN(C)C)cc4)ncnc32)c1
- inhibition [1]: 4.05%
- inhibition [2]: 2.38%
- inhibition [3]: 10.3%
- inhibition [4]: 1.61%
- inhibition [5]: 1.46%
- inhibition [6]: 1.88%
- inhibition [7]: 17.7%
- inhibition [8]: 2.09%
- inhibition [9]: 7.26%
- inhibition [10]: 2.5%
- inhibition [11]: 6.33%
- inhibition [12]: 2.63%
- inhibition [13]: 4.71%
- inhibition [14]: 2.79%
- inhibition [15]: 1.97%
- inhibition [16]: 4.28%
- inhibition [17]: 20.5%
- inhibition [18]: 1.32%
- inhibition [19]: 5.04%
- inhibition [20]: 3.7%

Compound: CC1=C(C(=O)Nc2ccc3[nH]nc(C)c3c2)C(c2ccc(C(F)(F)F)cc2)CC(=O)N1 (stereo not given)
- inhibition [1]: 6.95%
- inhibition [2]: 1.92%
- inhibition [3]: 2.85%
- inhibition [4]: 2.33%
- inhibition [5]: 6.09%
- inhibition [6]: 0.62%
- inhibition [7]: 1.95%
- inhibition [8]: 2.86%
- inhibition [9]: 8.82%
- inhibition [10]: 2.82%
- inhibition [11]: 4.33%
- inhibition [12]: 3.46%
- inhibition [13]: 9.27%
- inhibition [14]: 3.93%
- inhibition [15]: 18.2%
- inhibition [16]: 5.55%
- inhibition [17]: 40.2%
- inhibition [18]: 7.3%
- inhibition [19]: 47%
- inhibition [20]: 67.8%
